# FGF22 binding – binders of recombinant human FGF22 by thermal shift; AID 651658; activity (Tm shift, normalised), % at 9.99 µM; hit rate 1.5% among 340,000; Q9HCT0; SYPRO orange fluorescence; percent of sucrose octasulfate shift, DMSO zero;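 active = mean Tm shift, scaled 0 neutral to 100 positive control, at about 1.3% or above, every replicate too, limit read from the data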
# Ecoli rRNA inh – selective bacterial rRNA inhibition in E. coli; E. coli WT GFP vs humanized-ribosome RFP mutants, fluorescence, 24 h; active compounds read low; DMSO median 0, no signal -100; GFP signal change (wild-type ribosome), % (test concentration not listed); hit rate 1.6% among 350,000; AID 720706;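 active = significant combined selectivity score with lowered wild-type GFP, culture density cut under 30%, mutant RFP and density less affected; inactive = any of these conditions unmet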
# proKLK7 act – activators of human kallikrein-7 zymogen; purified proKLK7, EDANS-DABCYL substrate fluorescence; 100% is mature enzyme control, 0% vehicle; activation, % at 7 µM; hit rate 0.9% among 370,000;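 active = activation above the mean of all tested compounds plus 3 SD, computed per campaign excluding outliers beyond control limits, cut at about 13% in these data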
# ADAM10 inh – inhibits human ADAM10; recombinant ADAM10, EDANS/DABCYL FRET peptide cleavage, 3 h; O14672; AID 720582; inhibition, % at 7 µM; hit rate 0.62% among 370,000;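 active = inhibition above a per-campaign cutoff equal to the mean of compounds falling between control-based bounds plus 3 SD, cut at about 20% in these data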;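 also: 0% = DMSO wells while the 100% control is not disclosed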
# ADAM17 inh – inhibits human ADAM17 | recombinant ADAM17, EDANS/DABCYL FRET peptide cleavage | inhibition, % at 6.95 µM | hit rate 0.83% among 370,000 | AID 720648;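 active = inhibition above the mean of compounds lying between control limits plus 3 SD, set per campaign, cut at about 8.5% in these data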;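 also: 0% = DMSO-only wells as the low control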
# ADAM10 confirm – confirmation of inhibitors of human ADAM10; shares compounds with ADAM10 inh; inhibition, % at 6.95 µM; AID 743208; ADAM10 QFRET peptide cleavage, EDANS fluorescence; hit rate 1% among 2,100;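 active = inhibition above about 20% chosen separately for each screening run, limit read from the data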;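 also: 0% = DMSO wells and 100% = marimastat wells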
# ADAM17 ctr – counter-screen for ADAM10 exosite inhibitors: inhibitors of human ADAM17. shares compounds with ADAM10 inh. ADAM17 QFRET peptide cleavage, EDANS fluorescence. inhibition, % at 6.95 µM. hit rate 0.5% among 2,100. AID 743214;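 active = mean triplicate inhibition above the solvent-only control wells' mean plus 3 SD, cut at about 12% in these data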;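 also: 0% = DMSO wells and 100% = marimastat wells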
# The depositor's hits bear a star; x = no result shown; ! = not active in a repeat. Shown are actives, neighbours in structure and some others; about 3.8% of the full set was active somewhere.
SMILES,FGF22 binding,Ecoli rRNA inh,proKLK7 act,ADAM10 inh,ADAM17 inh,ADAM10 confirm,ADAM17 ctr
O=S(=O)(c1cccc(C(F)(F)F)c1)N1CCC(CO)(CCCc2ccccc2)CC1,0,-10,0,22*,8,1,1
OC(CC1CC12c1ccccc1-c1ncccc12)(c1ccccc1)c1ccccc1 (stereo unspecified),x,x,0,24*,4,7,2
CN(c1ccc(OCC(=O)OCC(=O)Nc2ccc(F)cc2)cc1)S(=O)(=O)c1ccc(Cl)cc1,0,2,0,20*,1,6,2
O=C(O)C(Nc1nc(C(F)(F)F)nc2ccccc12)c1ccccc1 (stereo unspecified),0,6,1,20*,1,1,1
CCCCn1c(SCc2nc(N)nc(Nc3ccccc3C)n2)nc2ccccc2c1=O,x,x,1,21*,4,15,5
O=C(Nc1c(-c2ccc(F)cc2)nc2ncccn12)c1ccc(F)cc1,x,x,11,-373,-105,x,x
COc1ccc(NC(=O)Nc2ccc3c(c2)C(=O)N([C@@H](C)CO)C[C@H](C)[C@H](CN(C)S(=O)(=O)c2cn(C)cn2)OCCCC[C@@H](C)O3)cc1,0,2,x,x,x,x,x
CCCN1C[C@H](C)[C@H](OC)CN(C)C(=O)c2ccc(NC(=O)c3cccc(OC)c3)cc2OC[C@H]1C,0,1,x,x,x,x,x
COc1ccc(C2C(C(=O)Nc3cccnc3)=C(C)Nc3nc(-c4cccs4)nn32)cc1OC (stereo unspecified),0,1,0,77*,-1,0,0
COc1cc(OC)c2c(c1)OC(=O)CC2c1ccc(C)cc1 (stereo unspecified),0,-22,0,10,1,x,x
O=S(=O)(Nc1ccc2c(c1)OCCO2)c1ccc(Br)s1,0,-21,0,21*,3,2,0
O=C(Cn1ncc2c1-c1ccccc1OC2)Nc1ccc(S(=O)(=O)N2CCCCC2)cc1,0,1,0,22*,10*,7,2
O=C(C1CCC1)N1CC[C@@H]2[C@H](CO)Nc3ccc(-c4cccc(F)c4)cc3[C@@H]21,x,-23,x,x,x,x,x
CN(CCc1ccccc1)C(=O)c1cc(COc2cccc(C(F)(F)F)c2)on1,0,-40,0,21*,1,3,1
O=C(CSc1nc(=O)n(CCCN2CCOCC2)c2c1CCC2)Nc1ccccc1F,0,3,1,80*,-1,0,0
C/C=C/c1ccc2c(c1)O[C@H](CN(C)Cc1ccncc1)[C@@H](C)CN([C@H](C)CO)S2(=O)=O,0,-12,x,x,x,x,x
Cn1c(=O)c(/C=C/c2ccccc2)nc2ccccc21,x,x,-3,-370,-91,x,x
COc1ccccc1NC(=O)CN(c1ccc(C23CC4CC(CC(C4)C2)C3)cc1)S(C)(=O)=O,x,x,0,22*,4,16,5
Cc1cc(C)nc(SCC(=O)Nc2ncc(Cc3cccc(Cl)c3Cl)s2)n1,x,x,0,-1,-6,x,x
COc1ccc(N(C)C(=O)c2oc(=O)c3ccccc3c2-c2ccc(C)cc2)c(OC)c1,0,-12,1,22*,2,2,1
CC(=O)[C@H]1CC[C@H]2[C@@H]3CCC4=CC(=O)CC[C@]4(C)[C@H]3CC[C@]12C,0,-55,1,21*!,7,4,1
CCC(=O)N1C[C@@H](C)[C@H](OC)CN(C)C(=O)c2cc(NC(=O)c3cc(C)on3)ccc2OC[C@H]1C,x,2,x,x,x,x,x
Cc1noc(C)c1S(=O)(=O)N(C)C[C@@H]1OCCCC[C@@H](C)Oc2ccc(NC(=O)Nc3ccccc3)cc2C(=O)N([C@@H](C)CO)C[C@H]1C,0,-5,x,x,x,x,x

# Screening results (PubChem BioAssay)
